Tau FP inhib – inhibitors of human tau fibril formation. hit rate 0.39% among 280,000. Potency, µM (doses to about 57.7 µM), usual class: inhibitors. P10636. K18 P301L tau heparin fibrillization, Alexa594 FP, 6 h; also: nearly all actives have a fitted effect of over 55% in size
Target sequence (P10636 561-689 P618L limits assumed): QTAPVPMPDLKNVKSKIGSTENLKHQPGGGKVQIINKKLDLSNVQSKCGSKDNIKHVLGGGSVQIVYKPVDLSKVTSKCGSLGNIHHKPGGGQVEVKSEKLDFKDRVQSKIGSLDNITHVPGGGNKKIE
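Quantitative HTS format: compounds meet 15 uM recombinant K18 P301L tau and Alexa 594-tau tracer in 100 mM sodium acetate pH 7; 20 uM heparin triggers fibrillization at 37 C over 6 hr; FP gives the signal.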
Tau fibril ThT – tau fibrillization inhibition (ThT binding); recombinant tau K18 P301L, heparin-induced fibrillization, ThT fluorescence; AID 1460; Potency, µM (titrated, usually from 57.4 µM), hits mostly inhibitors; hit rate 2.1% among 270,000; also: nearly all actives have a fitted effect of over 55% in size
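K18 P301L tau (15 uM + 0.24 uM Alexa 594-tagged), heparin 20 uM, NaOAc pH 7, 6 h 37 C; ThT 30 uM, 1 h RT, ex 450/em 510 nm.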
KinaseGlo FLuc – Kinase-Glo luciferase inhibition (counter-screen). Q27757. Kinase-Glo luciferase, ATP luminescence, 8 min. Potency, µM (top dose mostly 38.3 µM), hits mostly inhibitors. hit rate 0.28% among 200,000. AID 1379; also: nearly all actives have a fitted effect of over 60% in size
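Kinase-Glo luciferase light output from ATP and luciferin was measured with 10 uM ATP, within the enzyme's linear range. Buffer: 50 mM imidazole pH 7.2, 50 mM KCl, 7 mM MgCl2, 0.01% Tween 20, 0.05% BSA; luminescence read after 8 min at ambient temperature.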
NPSR antag – blocks cAMP signaling of the human neuropeptide S receptor. CHO-NPSR cells, cAMP TR-FRET, antagonist mode. Potency, µM (series often up to 38.3 µM), hits mostly inhibitors. hit rate 1% among 220,000. AID 1461; also: nearly all actives have a fitted effect of over 50% in size
Target sequence (Q6W5P4 whole entry, looked up): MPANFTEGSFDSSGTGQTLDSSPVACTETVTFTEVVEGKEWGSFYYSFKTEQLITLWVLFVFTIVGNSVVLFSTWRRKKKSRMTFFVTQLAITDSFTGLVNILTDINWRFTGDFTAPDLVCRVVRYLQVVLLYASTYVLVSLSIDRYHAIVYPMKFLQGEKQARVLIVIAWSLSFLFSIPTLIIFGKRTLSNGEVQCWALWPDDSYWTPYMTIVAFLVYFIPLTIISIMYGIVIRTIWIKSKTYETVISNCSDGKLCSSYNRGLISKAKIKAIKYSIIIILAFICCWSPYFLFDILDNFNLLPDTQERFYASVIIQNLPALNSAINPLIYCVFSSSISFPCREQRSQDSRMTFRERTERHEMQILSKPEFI
Tau fluor counter – counter-screen for tau fibril formation inhibitors. tau K18 P301L Alexa594 fluorescence, heparin fibrillization. Potency, µM (series often up to 57.7 µM). hit rate 0.93% among 280,000. AID 1463; also: nearly all actives have a fitted effect of over 55% in size
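Human tau K18 P301L (15 uM unlabeled, 0.24 uM Alexa 594-labeled) in 100 mM sodium acetate pH 7 with 20 uM heparin, 6 hr at 37 C. ThT 30 uM added, 1 hr ambient; Alexa 594 FP and total fluorescence read at 555/632 nm.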
A number is an active result; [ ] = remark or other dose. Sampled rows, rich in hits. Any-hit rate of the full collection: about 3.3%. Calls follow the shape of the dose curve; as a rule, active = well fitted curve in the direction sought with a large enough effect; inconclusive = small, poorly fitted or top-dose-only effect, or another doubt; inactive = no such curve, though single readings can be large; an effect the other way counts as inactive or inconclusive.

Results for Cc1ccc(S(=O)(=O)CC(=O)Nc2nc3c(C)cccc3s2)cc1 ?
Tau FP inhib: inconclusive; Tau fibril ThT: inactive; Tau fluor counter: inactive

What do the screens show for `Nc1nc(-c2ccccc2)c(N=Nc2cccc3ccccc23)s1`?
Tau FP inhib: 18µM; Tau fibril ThT: 2.8µM; KinaseGlo FLuc: inactive; NPSR antag: inconclusive; Tau fluor counter: 3.2µM[quencher]

Results for Cc1ccc(S(=O)(=O)NC2OC(=O)C(Cl)=C2Cl)cc1 (stereo not drawn) ?
Tau FP inhib: inconclusive; Tau fibril ThT: 28µM; KinaseGlo FLuc: inactive; NPSR antag: inactive; Tau fluor counter: inactive

What do the screens show for `C/C(=N\NC(=O)CC#N)c1cc2ccccc2oc1=O`?
Tau FP inhib: inactive; Tau fibril ThT: inactive; KinaseGlo FLuc: inactive; NPSR antag: inactive; Tau fluor counter: inactive

What do the screens show for `CCn1c(/C=C2\C(=O)N(C(C)C)c3ccccc32)nc2ccccc2c1=O`?
Tau FP inhib: inactive; Tau fibril ThT: inconclusive; NPSR antag: inactive; Tau fluor counter: inactive

Results for Cc1ccc(NC(=O)Cn2cc(S(=O)(=O)c3ccccc3)c(=O)c3cc4c(cc32)OCO4)cc1 ?
Tau FP inhib: inactive; Tau fibril ThT: inactive; Tau fluor counter: inactive

How did COc1cc([N+](=O)[O-])cc(/C=N\NC(=O)C2COc3ccccc3O2)c1O (stereo not drawn) do in these assays?
Tau FP inhib: inactive; Tau fibril ThT: 10µM; NPSR antag: inactive[7.67 µM]; Tau fluor counter: inactive

What do the screens show for `O=C1/C(=C\c2ccco2)CCC/C1=C\c1ccco1`?
Tau FP inhib: inconclusive; Tau fibril ThT: 18µM; KinaseGlo FLuc: inactive; NPSR antag: inactive; Tau fluor counter: inactive

How did Clc1ccc(/C=C/c2nc3ccccc3[nH]2)c(Cl)c1 do in these assays?
Tau FP inhib: inconclusive; Tau fibril ThT: inactive; KinaseGlo FLuc: 7.08µM; NPSR antag: inactive; Tau fluor counter: inconclusive

What do the screens show for `CCN1CCN(C(=O)c2cc(-c3cccnc3)nc3ccc(Br)cc23)CC1`?
Tau FP inhib: inactive; Tau fibril ThT: inactive; KinaseGlo FLuc: inactive; NPSR antag: inactive; Tau fluor counter: inactive

How did CCC(C(=O)Nc1ccccc1C(=O)OC)n1nc(C)c2c(C)n(-c3ccc(C)cc3)nc2c1=O (stereo not drawn) do in these assays?
Tau FP inhib: inactive; Tau fibril ThT: inactive; Tau fluor counter: inactive

How did CCN=c1scc(-c2ccc(F)cc2)n1/N=C/c1ccccn1 do in these assays?
Tau FP inhib: inactive; Tau fibril ThT: inconclusive; KinaseGlo FLuc: inactive; NPSR antag: inactive; Tau fluor counter: inactive

What do the screens show for `CNC(=O)C1CCC(Cn2c(=O)c3sccc3n(CC(=O)NCc3ccc(C)cc3)c2=O)CC1` (stereo not drawn)?
Tau FP inhib: inactive; Tau fibril ThT: inactive; Tau fluor counter: inactive

What do the screens show for `COc1cccc2c1OC(=O)CC2c1ccccc1C` (stereo not drawn)?
Tau FP inhib: inactive; Tau fibril ThT: inactive; KinaseGlo FLuc: inactive; Tau fluor counter: inactive

What do the screens show for `CCOC(=O)CN1C(=O)Nc2ccc(Br)cc2C1c1ccccc1` (stereo not drawn)?
Tau FP inhib: inactive; Tau fibril ThT: inactive; KinaseGlo FLuc: inactive; NPSR antag: inactive; Tau fluor counter: inactive

Results for Clc1nssc1=Nc1ccc(Br)cc1 ?
Tau FP inhib: inconclusive; Tau fibril ThT: 13µM; KinaseGlo FLuc: inactive; NPSR antag: inactive; Tau fluor counter: inactive

Results for Cc1cc(C)cc(NC(=O)CCc2c(C)nc3c(c2C)c(=O)n(C)c(=O)n3C)c1 ?
Tau FP inhib: inactive; Tau fibril ThT: inconclusive; Tau fluor counter: inactive

Results for O=C(/C=C/c1cccc([N+](=O)[O-])c1)Nc1cccc(NC(=O)c2cccs2)c1 ?
Tau FP inhib: inconclusive; Tau fibril ThT: inconclusive; KinaseGlo FLuc: inactive; NPSR antag: inactive; Tau fluor counter: 13µM[quencher]

What do the screens show for `CCOC(=O)C(NC(C)=O)(N1CCc2ccccc2C1)C(F)(F)F` (stereo not drawn)?
Tau FP inhib: inconclusive; Tau fibril ThT: 25µM; KinaseGlo FLuc: inactive; NPSR antag: inactive; Tau fluor counter: inactive

What do the screens show for `COc1cc(Cl)c(C)cc1NC(=O)c1cc2ccc3cccnc3c2[nH]1`?
Tau FP inhib: inactive; Tau fibril ThT: inactive; Tau fluor counter: inactive

What do the screens show for `COC/C=C/C1=CC2=CC(=O)C(C)(OC(=O)c3cnc4ccccc4n3)C(=O)C2=CN1Cc1ccc(OC)cc1` (stereo not drawn)?
Tau FP inhib: inconclusive; Tau fibril ThT: 13µM; KinaseGlo FLuc: inactive[7.66 µM]; NPSR antag: inactive; Tau fluor counter: inconclusive
